Laboratory results from PubChem BioAssay (Tox21).
Results filed as inconclusive are left out. Activity calls are given as the source filed them. Unless noted, calls follow the shape of the full dose curve.

Tests used:
[1] = Nuclear factor erythroid 2-related factor 2/antioxidant responsive element (Nrf2/ARE) small molecule agonists: qHTS cell viability counter screen in human keratinocytes (AID 1919968; active = well fitted curve in the direction sought with a large enough effect in the repeat runs; an effect the other way counts as inactive or inconclusive; also: nearly all actives have a fitted effect of over 55% in size; also: potency is read from the fitted curve at half-maximal effect)
Method in brief: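 Cells of the KeratinoSens line were plated at 1,500 per well and left for 5 h before compound transfer from DMSO stocks. After a 23 h incubation (37 C, 5% CO2), CellTiter-Fluor was added. Signal was taken as fluorescence intensity 1 h later.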

[2] = Nuclear factor erythroid 2-related factor 2/antioxidant responsive element (Nrf2/ARE) small molecule agonists: luciferase reporter gene qHTS assay in human keratinocytes (AID 1919969); also: nearly all actives have a fitted effect of over 35% in size
[3] = biological target: Gonadotropin-releasing hormone receptor (Homo sapiens) (UniProt P30968); assay: Human gonadotropin-releasing hormone receptor (GnRHR) small molecule agonists, calcium flux assay in GnRHR-HEK293 cells (AID 1920063); also: nearly all actives have a fitted effect of over 35% in size
Chain of Gonadotropin-releasing hormone receptor (Homo sapiens) (P30968 whole entry, looked up): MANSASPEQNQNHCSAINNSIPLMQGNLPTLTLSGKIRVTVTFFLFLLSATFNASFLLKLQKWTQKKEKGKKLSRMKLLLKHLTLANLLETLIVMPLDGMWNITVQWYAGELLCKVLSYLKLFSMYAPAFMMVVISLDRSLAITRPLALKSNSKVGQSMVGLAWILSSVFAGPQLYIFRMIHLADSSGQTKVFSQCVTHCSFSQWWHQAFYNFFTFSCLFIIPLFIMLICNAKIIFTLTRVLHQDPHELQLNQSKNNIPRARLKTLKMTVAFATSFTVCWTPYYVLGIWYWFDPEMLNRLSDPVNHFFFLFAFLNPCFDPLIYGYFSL
Method in brief: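 Compounds dissolved in DMSO are pin-transferred onto dye-loaded GnRHR-HEK293 cells, which were seeded 18 h before at 37 C/5% CO2. Calcium signal is read as fluorescence intensity at 1 s intervals for 3 min.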

[4] = biological target: KiSS-1 receptor (Homo sapiens) (UniProt Q969F8); assay: Human kisspeptin (KISS1R) small molecule agonists, calcium flux assay in KISS1R-HEK293 cells (AID 1920064; active = well fitted curve in the direction sought with a large enough effect in the repeat runs; an effect the other way counts as inactive or inconclusive)
Chain of KiSS-1 receptor (Homo sapiens) (Q969F8 whole entry, looked up): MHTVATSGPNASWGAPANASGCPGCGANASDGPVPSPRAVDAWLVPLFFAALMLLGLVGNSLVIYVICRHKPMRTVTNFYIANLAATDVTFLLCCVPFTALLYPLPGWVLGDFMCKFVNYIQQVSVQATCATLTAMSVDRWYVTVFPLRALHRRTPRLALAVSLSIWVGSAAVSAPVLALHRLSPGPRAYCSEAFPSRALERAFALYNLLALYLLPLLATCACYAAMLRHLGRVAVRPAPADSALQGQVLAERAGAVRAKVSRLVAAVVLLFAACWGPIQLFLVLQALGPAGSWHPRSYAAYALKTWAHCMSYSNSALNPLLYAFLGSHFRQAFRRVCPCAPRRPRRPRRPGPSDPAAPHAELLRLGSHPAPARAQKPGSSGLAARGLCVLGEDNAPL
Method in brief: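 Cell line: HEK293, stable human KISS1R. Dye loading 1 h at 37 C after 18 h culture. Read: kinetic fluorescence, 480/540 nm, 3 min at 1 s intervals.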

[5] = G protein-coupled receptor (GPCR) small molecule agonists, calcium flux assay: HEK293 wild type cell line counter screen (AID 1920065)
Method in brief: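 Tox21 10K compounds, 15 concentrations each in triplicate, pin-transferred in DMSO onto dye-loaded cells; kinetic read at 480/540 nm for 3 min, 1 s intervals.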

[6] = p53 small molecule agonists, cell-based qHTS assay with human liver microsomes (AID 1963577);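 also: p53 response element beta-lactamase reporter cells with liver microsomes plus NADPH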
Method in brief: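 Steps: plate p53RE-bla cells, incubate 5 h at 37 C; add compound in DMSO; add microsomes (0.5 mg/mL final) and NADPH (0.5 mg/mL final); incubate 16 h at 37 C; add LiveBLAzer, 2 h RT; read fluorescence.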

[7] = p53 small molecule agonists, cell-based qHTS assay with rat liver microsomes (AID 1963578); also: potency is read from the fitted curve at half-maximal effect
Method in brief: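 Metabolic activation is supplied by rat liver microsomes with NADPH (each 0.5 mg/mL final). p53RE-bla cells incubate with compound 16 h at 37 C; reporter activity is measured by LiveBLAzer fluorescence.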

[8] = p53 small molecule agonists, cell-based qHTS assay with human liver microsomes: qHTS cell viability counter screen (AID 1963579); also: nearly all actives have a fitted effect of over 45% in size
Method in brief: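 After the 460/530 nm beta-lactamase read, CellTiter-Glo was added to the same wells and luminescence measured after 30 min at room temperature, giving viability of p53RE-bla cells treated 16 h with compounds plus microsomes and NADPH.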

[9] = p53 small molecule agonists, cell-based qHTS assay with rat liver microsomes: qHTS cell viability counter screen (AID 1963580); also: nearly all actives have a fitted effect of over 45% in size
Method in brief: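 Cytotoxicity counter screen: intracellular ATP read by CellTiter-Glo luminescence in the p53 reporter wells. HCT-116 p53RE-bla cells were treated for 16 h at 37 C alongside rat liver microsomes and NADPH, each 0.5 mg/mL final.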

[10] = p53 small molecule agonists, cell-based qHTS assay: qHTS cell viability counter screen (AID 1963581); also: nearly all actives have a fitted effect of over 45% in size; also: potency is read from the fitted curve at half-maximal effect
Method in brief: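 ATP content measured by luminescence in HCT-116 p53RE-bla cells treated 16 h at 37 C, same wells as the reporter screen.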

[11] = biological target: 5-hydroxytryptamine receptor 2A (Homo sapiens) (UniProt P28223); assay: 5-hydroxytryptamine receptor 2A (HTR2A) small molecule antagonists, cell-based qHTS assay (AID 1963586); also: nearly all actives have a fitted effect of over 45% in size
Chain of 5-hydroxytryptamine receptor 2A (Homo sapiens) (P28223 whole entry, looked up): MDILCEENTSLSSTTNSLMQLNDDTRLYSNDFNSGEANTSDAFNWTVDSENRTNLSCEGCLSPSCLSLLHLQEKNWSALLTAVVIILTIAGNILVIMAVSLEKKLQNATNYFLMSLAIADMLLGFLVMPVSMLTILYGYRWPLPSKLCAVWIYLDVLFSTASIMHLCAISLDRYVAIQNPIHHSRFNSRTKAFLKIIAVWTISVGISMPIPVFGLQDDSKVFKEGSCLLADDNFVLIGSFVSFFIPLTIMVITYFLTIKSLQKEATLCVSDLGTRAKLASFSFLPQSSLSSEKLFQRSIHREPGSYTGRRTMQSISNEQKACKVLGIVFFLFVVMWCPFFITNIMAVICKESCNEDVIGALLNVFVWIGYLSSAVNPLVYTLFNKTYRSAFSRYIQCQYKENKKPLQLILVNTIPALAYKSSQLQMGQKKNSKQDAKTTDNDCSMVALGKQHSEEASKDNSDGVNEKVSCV
Method in brief: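 CHO cells stably expressing human HTR2A were plated for 18 h at 37 C, then loaded with calcium dye for 1 h. Compounds were preincubated 5 min at room temperature before DOI (4 nM solution) was added. Kinetic fluorescence was read for 3 min.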

[12] = biological target: 5-hydroxytryptamine receptor 2A (Homo sapiens) (UniProt P28223); assay: 5-hydroxytryptamine receptor 2A (HTR2A) small molecule agonists, cell-based qHTS assay (AID 1963587); also: nearly all actives have a fitted effect of over 30% in size
Method in brief: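 Kinetic calcium-flux fluorescence (2 min, 1 sec intervals) after compound addition in agonist mode. HTR2A-CHO cells were cultured 18 h, then dye-loaded 1 h at 37 C.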

[13] = biological target: Muscarinic acetylcholine receptor M1 (Homo sapiens) (UniProt P11229); assay: Cholinergic receptor muscarinic 1 (CHRM1) small molecule antagonists, cell-based qHTS assay (AID 1963588); also: nearly all actives have a fitted effect of over 40% in size
Chain of Muscarinic acetylcholine receptor M1 (Homo sapiens) (P11229 whole entry, looked up): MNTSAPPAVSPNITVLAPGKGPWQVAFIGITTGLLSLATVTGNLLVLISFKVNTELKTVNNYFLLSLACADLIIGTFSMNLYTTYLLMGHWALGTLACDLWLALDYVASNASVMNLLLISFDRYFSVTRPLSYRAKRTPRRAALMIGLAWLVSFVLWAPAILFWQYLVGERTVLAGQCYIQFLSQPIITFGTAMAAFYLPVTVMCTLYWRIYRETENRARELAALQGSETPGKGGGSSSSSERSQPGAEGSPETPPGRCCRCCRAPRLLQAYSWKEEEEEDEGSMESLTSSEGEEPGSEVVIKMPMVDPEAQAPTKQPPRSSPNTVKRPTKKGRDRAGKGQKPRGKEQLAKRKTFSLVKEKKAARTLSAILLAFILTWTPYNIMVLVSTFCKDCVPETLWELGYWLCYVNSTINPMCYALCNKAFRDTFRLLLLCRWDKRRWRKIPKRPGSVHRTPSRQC
Method in brief: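 Compounds were tested at 15 concentrations in three independent runs. Dye-loaded CHRM1-CHO cells were exposed 5 min at room temperature before stimulation by acetylcholine added at 50nM. Intracellular calcium was read kinetically on FDSS for 3 min.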

[14] = biological target: Muscarinic acetylcholine receptor M1 (Homo sapiens) (UniProt P11229); assay: Cholinergic receptor muscarinic 1 (CHRM1) small molecule agonists, cell-based qHTS assay (AID 1963589); also: nearly all actives have a fitted effect of over 35% in size
Method in brief: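 Homogeneous fluorescence calcium flux, agonist mode. Human M1-expressing CHO cells; compound dosed at 15 concentrations, three independent runs; signal sampled every 1 sec.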

[15] = cAMP Responsive Elements (CRE) small molecule antagonists, cell-based qHTS assay (AID 1963591; active = well fitted inhibition curve with a large enough effect in the signal ratio in the repeat runs, not every such curve was filed as active; the % refers to the signal ratio)
Method in brief: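 First, CRE-bla HEK293T cells settled 18 h at 37 C. Next, compound and 0.25 uM final NKH477 were applied for 3 h. Last, LiveBLAzer B/G substrate was loaded for 2 h at room temperature.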

[16] = biological target: Beta-2 adrenergic receptor (Homo sapiens) (UniProt P07550); assay: Adrenergic beta2 receptor (ADRB2) small molecule antagonists, cell-based qHTS assay (AID 1963592); also: series mostly up to about 92 µM; nearly all actives have a fitted effect of over 50% in size
Chain of Beta-2 adrenergic receptor (Homo sapiens) (P07550 whole entry, looked up): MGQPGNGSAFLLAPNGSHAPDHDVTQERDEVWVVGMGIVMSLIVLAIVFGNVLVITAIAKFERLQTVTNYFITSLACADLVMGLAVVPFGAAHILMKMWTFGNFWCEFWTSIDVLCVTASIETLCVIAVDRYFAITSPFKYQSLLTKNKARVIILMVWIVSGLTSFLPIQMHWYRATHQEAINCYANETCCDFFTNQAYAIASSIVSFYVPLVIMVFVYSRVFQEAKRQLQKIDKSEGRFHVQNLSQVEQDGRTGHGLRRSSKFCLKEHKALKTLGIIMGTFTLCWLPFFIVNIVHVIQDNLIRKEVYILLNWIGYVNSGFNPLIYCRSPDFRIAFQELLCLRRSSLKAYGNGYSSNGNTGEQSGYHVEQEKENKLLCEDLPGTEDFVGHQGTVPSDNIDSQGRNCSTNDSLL
Method in brief: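 Assay format: CHO-ADRB2 cells, 18-20hr seeding at 37C/5% CO2, then compound plus 1nM isoproterenol agonist mix for 0.5hr RT. Homogeneous time-resolved fluorescence cAMP detection after 1hr, expressed as 665/615 nm ratio.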

[17] = biological target: D(2) dopamine receptor (Homo sapiens) (UniProt P14416); assay: Dopamine D2 receptor (DRD2) small molecule agonists, cell-based qHTS assay (AID 1963594); also: nearly all actives have a fitted effect of over 35% in size
Chain of D(2) dopamine receptor (Homo sapiens) (P14416 whole entry, looked up): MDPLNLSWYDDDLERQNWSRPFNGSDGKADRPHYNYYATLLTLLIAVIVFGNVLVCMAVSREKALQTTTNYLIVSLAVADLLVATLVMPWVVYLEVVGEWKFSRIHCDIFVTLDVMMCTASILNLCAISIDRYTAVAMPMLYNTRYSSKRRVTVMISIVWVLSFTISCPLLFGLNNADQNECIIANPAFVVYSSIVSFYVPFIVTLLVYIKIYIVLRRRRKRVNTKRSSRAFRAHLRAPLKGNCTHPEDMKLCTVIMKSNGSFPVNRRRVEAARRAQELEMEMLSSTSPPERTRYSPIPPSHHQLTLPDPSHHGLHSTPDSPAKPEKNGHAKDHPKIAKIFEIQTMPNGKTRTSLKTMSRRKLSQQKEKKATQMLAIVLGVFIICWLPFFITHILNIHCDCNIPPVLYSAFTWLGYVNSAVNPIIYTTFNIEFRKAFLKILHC
Method in brief: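 cAMP accumulation in DRD2-HEK293 cells measured by HTRF after 1 h detection; compounds added 10 min before NKH477 (200nM […]) forskolin-analogue stimulation, 30 min at room temperature, with Ro20-1724 present at 0.1 mM final.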

[18] = biological target: D(2) dopamine receptor (Homo sapiens) (UniProt P14416); assay: Dopamine D2 receptor (DRD2) small molecule antagonists, cell-based qHTS assay (AID 1963595; active = well fitted inhibition curve with a large enough effect in the signal ratio in the repeat runs, with a control signal flat; the % refers to the signal ratio)
Method in brief: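 Antagonist mode in DRD2-HEK293 cells: after compound addition with 0.1 mM Ro20-1724, cells received quinpirole (12 nM) and NKH477 (200 nM) for 30 min at room temperature; HTRF cAMP read after 1 h detection.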

[19] = cAMP Responsive Elements (CRE) small molecule agonists, cell-based qHTS assay (AID 1963590)
Method in brief: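 HEK 293T cells stably bearing CRE-bla were plated at 2,000 cells per well and rested 18 h. Compounds, positive controls or DMSO were added for 3 h at 37 C. LiveBLAzer B/G substrate was then loaded for 2 h at room temperature.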

Measured: Potency

CCC1CCC(CCC(=O)O)C1 (stereo not given)
not listed: [19]
inactive: all other assays above

CCOC(=O)c1c(N)sc2c1CCN(Cc1ccccc1)C2
active: [7] 15.8 µM
not listed: [14] | [15]
inactive: all other assays above

CC1=C(C(=O)OC(C)C)C(c2cccc([N+](=O)[O-])c2)C(C(=O)OC2CN(C(c3ccccc3)c3ccccc3)C2)=C(N)N1 (stereo not given)
active: [1] 8.41 µM | [10] 11.2 µM
not listed: [15] | [19]
inactive: all other assays above

CC(C)=CCC/C(C)=C/C=N/O
not listed: [15] | [19]
inactive: all other assays above

[Cl][Pt-2]([Cl])([Cl])[Cl]
not listed: [12] | [17] | [18] | [19]
inactive: all other assays above

CCN(O)CC
not listed: [11] | [12] | [16] | [17] | [18]
inactive: all other assays above

OCC(O)[C@@H](O)[C@H](O)[C@H](O)CO[C@H]1O[C@H](CO)[C@@H](O)[C@H](O)[C@H]1O (stereo not given in full)
not listed: [12] | [13] | [15]
inactive: all other assays above

OCCSc1ccccc1
not listed: [12] | [15] | [17]
inactive: all other assays above
